The record followed here is PubChem BioAssay AID588398 (Broad Institute, 2011).

Hit rate of the full screen: of about 1,200 compounds, about 110 (9.2%) were called active. About 8% were inconclusive and are not listed.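 The calls were made as follows: active = pathway reporter half-maximal dose under half the control reporter's, or control reporter unaffected while pathway reporter is inhibited; inconclusive = either signal flat at 30 to 70% inhibition or poorly fitted; inactive = the rest.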 A selection follows. Measured potencies and affinities stand elsewhere.

This experiment can be described thus: TES1-eGFP NF-kB reporter inhibition versus Tet-On dsRED, dose response, selectivity assay for LMP1 NF-kB inhibitor project, imaging, HEK293T, dual-color eGFP/dsRED, cherry-picks (AID 588398).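 Also: 0% = median of neutral control wells and -100% = median of MG132 positive control wells.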 To be noted: 48 h; HEK293T Tet-On dsRED counter-screen channel, at 19.5 µM (top of the series); activity change, negative = inhibition: at the top concentration. In general terms: A counterscreen serves to expose hits that act by an unwanted route or on another target.
Regarding `CCN(C(=O)c1cc(OC)c(OC)c(OC)c1)C1CCCCC1`, the “activity change, negative = inhibition” value is 7.62% (inactive).
As for `C[C@H](NC(=O)N1CCn2c1nc1ccccc12)C(=O)NCC1CCCO1` (some centres undefined), the figure is 8.93% (inactive); as for `CCOC(=O)c1c(CSc2nc(C)cc(C)c2C#N)n(C)c2cc(Br)c(OC(C)=O)cc12`, 3.15% (inactive).
As for `CC(=NNC(=S)N1CCCCC1)c1cccc(C)n1`, the “activity change, negative = inhibition” value was -27.2% (inactive).
Then `CCCc1c(C(=O)N/N=C(\C)c2ccccn2)nnn1-c1nonc1N`, with 22.8% (inactive).
As for `CC(=NNC(=S)N1CCCCCC1)c1cccc2cccnc12`, the figure is -12% (inactive); as for `COC(=O)c1ccc(COc2ccccc2/C=C/C(=O)c2ccc(OCC(=O)O)cc2)cc1`, -8.56% (inactive).
Then `COC(=O)c1ccccc1NC(=O)CC(=O)Nc1ccccc1C(=O)OC`, with 1.92% (inactive); and `COc1cccc(C(=O)N2CCN(c3nc4cc(C)cc(C)c4cc3C#N)CC2)c1`, with -18% (inactive); and `Cc1cc(=O)[nH]c(NN=Cc2cc(Br)ccc2O)n1`, with -97.9% (inactive).
`COc1ccc(N2C(=O)C(=O)/C(=C(/O)c3ccc(C)cc3)C2c2cccnc2)cc1` (centres undefined): the “activity change, negative = inhibition” value was 22.8% (inactive).
In the case of `CCCC(=O)C1=C(O)C(C(=O)OC)C(C)(C)CC1=Nc1ccncc1` (centres undefined), the “activity change, negative = inhibition” value is 19.7% (inactive).
Then `Cc1csc(N=Nc2ccc(N(C)C)cc2)[n+]1[O-]`, with -34.3% (inactive).
As for `Cc1ccc2c(c1)N(CC(=O)N1CCCC1)C(=O)c1cccnc1O2`, the “activity change, negative = inhibition” value was 38.8% (inactive).
As for `COc1ccccc1N1CCN(C(=O)CCC(=O)N2CCN(c3ccc(F)cc3)CC2)CC1`, the figure is 3.73% (inactive); as for `O=C(CSc1nnc(NC(=O)c2ccc3c(c2)OCO3)s1)NCc1ccco1`, 9.96% (inactive); as for `C/C(=N/NC(=O)c1cc(C2CC2)[nH]n1)c1cccs1`, 20.3% (inactive).
As for `Cn1c(/C=C/c2ccccc2)nc2ccccc21`, the figure is 1.47% (inactive); as for `Cc1ccc2[nH]c(C(=O)N/N=C/c3ccccc3O)c(C)c2c1`, 4.04% (inactive); as for `COc1cccc(/C=N/NC(=O)c2[nH]nc3c2CCc2ccccc2-3)c1O`, -95.5% (inactive).
As for `Cn1c(=O)c2c(ncn2CC(=O)Nc2cc(S(=O)(=O)N3CCCCC3)ccc2O)n(C)c1=O`, the figure is -5.88% (inactive).
On to `COc1ccc(CCNC(=O)CSc2ccsc2[N+](=O)[O-])cc1OC`, for which the “activity change, negative = inhibition” value is -6.35% (inactive).
Then `COC(=O)C(NS(=O)(=O)c1ccc(N2CCCC2=O)cc1)c1ccccc1` (centres undefined), with -12.8% (inactive).
For the molecule `CC(C)(C)c1nc2c(s1)CCc1onc(-c3ccc(Br)cc3)c1-2`, the “activity change, negative = inhibition” value is 14.6% (inactive).
As for `CN(C)c1ccc(C=Cc2ccnc3c(O)cccc23)cc1`, the figure is 11.2% (inactive); as for `COc1ccc(S(=O)(=O)N2CCN(CC(=O)Nc3ccc(C)c(F)c3)CC2)cc1`, -19.7% (inactive).
Then `CC(=NNC(=S)Nc1ccccc1)c1ccccn1`, with -98.8% (inactive).
As for `CC(=NNC(=S)Nc1ccccc1Cl)c1ccccn1`, the figure is -97.9% (inactive); as for `C/C(=N/NC(=O)c1ccc(C(C)(C)C)cc1)c1ccccn1`, -87.1% (inactive); as for `Cc1cnc(NC(=O)c2ccccn2)s1`, 9% (inactive).
With `CCOc1cc(C(=O)OC(C)C(=O)Nc2ncc(Cl)cc2Cl)ccc1OCC(=O)N1CCOCC1` (centres undefined), the “activity change, negative = inhibition” value was 12.4% (inactive).
Then `CCCCCC(=O)N1C[C@@H](O)[C@H](n2cc(C3CC3)nn2)C[C@@H]1c1ccc(C)cc1`, with 7.65% (inactive); and `O=C(Nc1cnc2ccccn2c1=O)c1ccc(Cl)cc1Cl`, with -8.94% (inactive); and `O=C(O)/C=C/c1ccc2ccccc2n1`, with -37.2% (inactive).
Then `Cc1cc(C)nc(N/C(=N\S(=O)(=O)Cc2ccccc2)Nc2ccccc2Br)n1`, with -58.7% (inactive); and `O=C1OCC2=C1C(c1ccc3c(c1)OCO3)c1cc3c(cc1O2)OCO3` (centres undefined), with 109% (inactive); and `Cc1cccc(C)c1Nc1nc2ccccc2o1`, with 18.3% (inactive).
Turning to `Cc1nc(Nc2nc3ccccc3o2)nc2c1CCC2`, the “activity change, negative = inhibition” value was -4.15% (inactive).
As for `O=[N+]([O-])c1ccc2ncnc(N3CCN(Cc4ccc5c(c4)OCO5)CC3)c2c1`, the figure is -93.3% (inactive); as for `CC(=C/c1ccccc1)/C=N/n1c(-c2ccncc2)n[nH]c1=S`, -87.9% (inactive).
With `CCOC(=O)c1ccc(NC(=O)CSc2nc(N3CCOCC3)nc(N3CCOCC3)n2)cc1`, the “activity change, negative = inhibition” value is -0.658% (inactive).
For `Cc1ccc(S(=O)(=O)N2c3ccccc3-c3c(ssc3=S)C2(C)C)cc1`, the “activity change, negative = inhibition” value is 0.776% (inactive).
As for `Cc1cccc(-n2ncc3c(N4CCOCC4)ncnc32)c1`, the figure is 8.93% (inactive); as for `O=C(Cc1cccc2ccccc12)Nc1ccc(-c2cc3ccccc3oc2=O)cc1`, 5.22% (inactive).
